Results taken from PubChem BioAssay.
A number with no mark means an inactive call. Active and inactive are the calls of the source. Cut-off read from the data, not from the text of the source, unless noted: active = inhibition above about 44%; inactive = the rest.

biological target: Steroidogenic factor 1 (Homo sapiens) (UniProt Q13285); assay: inverse agonism at SF1 nuclear receptor – cell-based, luminescence, high throughput, counter-screen for LRH-1 inverse agonist project (AID 651614); conditions: cell-based SF1 luciferase reporter, at 3.6 µM, active compounds read high;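 note: cells cotransfected with StAR promoter reporter and SF1 expression vector; 0% = vehicle on cells with receptor and 100% = vehicle on cells lacking receptor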
Sequence (Q13285 whole entry, looked up): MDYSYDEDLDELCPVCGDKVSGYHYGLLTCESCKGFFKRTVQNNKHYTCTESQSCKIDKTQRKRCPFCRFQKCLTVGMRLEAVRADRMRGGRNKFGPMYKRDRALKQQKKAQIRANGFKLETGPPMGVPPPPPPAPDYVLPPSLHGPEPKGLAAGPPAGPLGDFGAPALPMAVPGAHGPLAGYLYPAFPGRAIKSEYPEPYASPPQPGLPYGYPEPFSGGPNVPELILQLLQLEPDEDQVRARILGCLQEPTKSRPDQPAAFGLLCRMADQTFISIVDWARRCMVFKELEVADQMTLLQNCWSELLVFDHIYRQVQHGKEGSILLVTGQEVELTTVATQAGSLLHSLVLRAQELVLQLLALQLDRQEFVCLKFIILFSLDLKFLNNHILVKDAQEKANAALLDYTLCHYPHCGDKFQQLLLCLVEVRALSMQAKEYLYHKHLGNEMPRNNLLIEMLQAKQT

| Compound | inhibition |
| --- | --- |
| CC(=O)NC12CC3CC(C1)CC(C(=O)Nc1nc4ccc(S(C)(=O)=O)cc4s1)(C3)C2 | 45.2% (active) |
| COc1ccccc1OCc1nnc(SCC(=O)Nc2ccc(N3CCOCC3)cc2)n1C | 29.6% |
| CC(=O)Nc1ccc(NC(=O)COC(=O)c2c(C)nn(-c3ccccc3)c2C)cc1 | 50.9% (active) |
| CCOc1cc(S(=O)(=O)NCc2ccncc2)ccc1Cl | 57.9% (active) |
| CC(=O)N(/N=C/c1ccc([N+](=O)[O-])o1)c1nc2ccccc2c(=O)n1-c1ccccc1 | 55.2% (active) |
| O=C(c1ccccc1)N(NC(=O)C(O)(c1ccccc1)c1ccccc1)c1cccc(F)c1 | 53% (active) |
| CC1CCCN(c2cc(N(C)CCO)c([N+](=O)[O-])c3nonc23)C1 (stereo not drawn) | 43.2% (active) |
| COc1ccc2nc(N3CCC(O)CC3)c(C#N)cc2c1 | 44.9% (active) |
| NC(=S)N/N=C/c1ccc(-c2ccc([N+](=O)[O-])cc2)o1 | 44.5% (active) |
| CC(=O)c1cccc(NC(=O)c2ccc([N+](=O)[O-])o2)c1 | 61.9% (active) |
| O=C(Nc1ccc(C(=O)N2CCOCC2)cc1)c1cccc([N+](=O)[O-])c1 | 41.9% |
| Cc1ccc(C)c(NC(=O)CSc2nnc(-c3ccccc3)n2N)c1 | 44.7% (active) |
| COc1ccc(CCNC(=O)CSc2nc3[nH]ncc3c(=O)n2-c2ccc(C)c(Cl)c2)cc1OC | 56.5% (active) |
| CC(=O)NC(Cc1c[nH]c2ccccc12)C(=O)OCC(=O)Nc1ccc2c(c1)OCO2 (stereo not drawn) | 56.7% (active) |
| Cc1ccc(NC(=O)COC(=O)c2cc(=O)c3ccccc3o2)c(Br)c1 | 51.1% (active) |
| CCOc1cc2c(cc1OCC)C(c1ccc(OC)cc1)N(c1ccccc1)C(=O)C2 (stereo not drawn) | -5% |
| O=[N+]([O-])c1cnccc1Nc1cccc(F)c1 | 55.1% (active) |
| CN(C)CCNC(=O)c1cccc2nc3cccc(F)c3nc12 | 72.1% (active) |
| Cc1ccccc1C(=O)N1CCN(c2ccc(NC(=O)c3ccc([N+](=O)[O-])o3)cc2)CC1 | 69.1% (active) |
| CCOCC(=O)Nc1ccc(S(=O)(=O)NCCc2ccccc2)cc1 | 43.2% (active) |

| Compound | inhibition |
| --- | --- |
| O=C(Nc1nnc(C2=COCCO2)o1)c1ccc([N+](=O)[O-])s1 | 40.3% |
| Cc1cc(C)c(SCCc2ccncc2)c(C)c1 | 57.5% (active) |
| CCN1C(=O)c2cccc3c(NC(=O)c4ccc(S(=O)(=O)N(C)C)cc4)ccc1c23 | 46.2% (active) |
| COc1ccc(C2=Nn3c(nnc3-c3ccccc3OC)SC2)cc1OCC1CC1 | 62.8% (active) |
| Cc1ccc2cccc(OCC(=O)NCCC3=CCCCC3)c2n1 | 58.1% (active) |
| COc1ccc(NC(=O)COC(=O)Cc2c[nH]c3ccccc23)cc1Cl | 42.5% |
| COc1cc2c(cc1OC)CN(C(=O)CN1CCN(S(=O)(=O)c3ccc(C)c(C)c3)CC1)CC2 | 45% (active) |
| Nc1ccc(Nc2ccncc2[N+](=O)[O-])cc1 | 61.9% (active) |
| Cc1ccc(NC(=O)CSc2nnc([C@@H]3CCCN3C(=O)OC(C)(C)C)o2)c(C)c1 | 54.5% (active) |
| O=C(NCC1CCCO1)c1ccc(NC(=O)c2cccc([N+](=O)[O-])c2)cc1 (stereo not drawn) | 54% (active) |
| O=C(c1ccccc1)c1ccc2nc(N3CCN(C(=O)c4ccco4)CC3)c3nncn3c2c1 | 44.3% (active) |
| O=C(c1c(F)c(F)c(F)c(F)c1F)N1CCN(c2cccc(C(F)(F)F)c2)CC1 | 44% (active) |
| Cc1ccc2c(c1)N(C)/C(=C/c1cccc[n+]1C)S2 | 64% (active) |
| Cc1ccc(SCC(=O)Nc2ccc(N3CCOCC3)cc2)cc1C | 47.2% (active) |
| COc1ccc(CCn2c(C)cc(C(=O)COC(=O)c3ccc(O)cc3O)c2C)cc1 | 28.4% |
| CC(NC(=O)c1ccco1)C(c1cccs1)N1CCN(c2ccccc2)CC1 (stereo not drawn) | 34.2% |
| Cc1cccc(-n2ncc3c2CCCC3NC(=O)C2(C(N)=O)CC2)c1C (stereo not drawn) | 48.4% (active) |
| Oc1ccc2ccccc2c1C=NCc1ccccc1 | 16.9% |
| COc1cc(C(=O)Nc2sc3c(c2C#N)CCN(C(C)=O)C3)cc(OC)c1OC | 62.2% (active) |

system: not listed separately; assay: compounds suppressing VP16-driven luciferase signal – cell-based, luminescence, high throughput, counter-screen for LRH-1 inverse agonist project (AID 651615; in the data active = inhibition above about 33%); conditions: Gal4-VP16 luciferase reporter cells, at 3.6 µM, active compounds read high

| Compound | inhibition |
| --- | --- |
| CC(=O)NC12CC3CC(C1)CC(C(=O)Nc1nc4ccc(S(C)(=O)=O)cc4s1)(C3)C2 | -1.09% |
| COc1ccccc1OCc1nnc(SCC(=O)Nc2ccc(N3CCOCC3)cc2)n1C | -11.3% |
| CC(=O)Nc1ccc(NC(=O)COC(=O)c2c(C)nn(-c3ccccc3)c2C)cc1 | -22.5% |
| CCOc1cc(S(=O)(=O)NCc2ccncc2)ccc1Cl | 55.6% (active) |
| CC(=O)N(/N=C/c1ccc([N+](=O)[O-])o1)c1nc2ccccc2c(=O)n1-c1ccccc1 | 2.37% |
| O=C(c1ccccc1)N(NC(=O)C(O)(c1ccccc1)c1ccccc1)c1cccc(F)c1 | 30.2% |
| CC1CCCN(c2cc(N(C)CCO)c([N+](=O)[O-])c3nonc23)C1 (stereo not drawn) | 14.8% |
| COc1ccc2nc(N3CCC(O)CC3)c(C#N)cc2c1 | -30.6% |
| NC(=S)N/N=C/c1ccc(-c2ccc([N+](=O)[O-])cc2)o1 | 13.5% |
| CC(=O)c1cccc(NC(=O)c2ccc([N+](=O)[O-])o2)c1 | -5.65% |
| O=C(Nc1ccc(C(=O)N2CCOCC2)cc1)c1cccc([N+](=O)[O-])c1 | -0.69% |
| Cc1ccc(C)c(NC(=O)CSc2nnc(-c3ccccc3)n2N)c1 | -20.5% |
| COc1ccc(CCNC(=O)CSc2nc3[nH]ncc3c(=O)n2-c2ccc(C)c(Cl)c2)cc1OC | -6.41% |
| CC(=O)NC(Cc1c[nH]c2ccccc12)C(=O)OCC(=O)Nc1ccc2c(c1)OCO2 (stereo not drawn) | -12.7% |
| Cc1ccc(NC(=O)COC(=O)c2cc(=O)c3ccccc3o2)c(Br)c1 | 2.1% |
| CCOc1cc2c(cc1OCC)C(c1ccc(OC)cc1)N(c1ccccc1)C(=O)C2 (stereo not drawn) | -4.52% |
| O=[N+]([O-])c1cnccc1Nc1cccc(F)c1 | 10% |
| CN(C)CCNC(=O)c1cccc2nc3cccc(F)c3nc12 | 55% (active) |
| Cc1ccccc1C(=O)N1CCN(c2ccc(NC(=O)c3ccc([N+](=O)[O-])o3)cc2)CC1 | 2.37% |
| CCOCC(=O)Nc1ccc(S(=O)(=O)NCCc2ccccc2)cc1 | 11.4% |

| Compound | inhibition |
| --- | --- |
| O=C(Nc1nnc(C2=COCCO2)o1)c1ccc([N+](=O)[O-])s1 | -6.2% |
| Cc1cc(C)c(SCCc2ccncc2)c(C)c1 | 34.3% (active) |
| CCN1C(=O)c2cccc3c(NC(=O)c4ccc(S(=O)(=O)N(C)C)cc4)ccc1c23 | -41.4% |
| COc1ccc(C2=Nn3c(nnc3-c3ccccc3OC)SC2)cc1OCC1CC1 | 24.6% |
| Cc1ccc2cccc(OCC(=O)NCCC3=CCCCC3)c2n1 | -3.55% |
| COc1ccc(NC(=O)COC(=O)Cc2c[nH]c3ccccc23)cc1Cl | -6.87% |
| COc1cc2c(cc1OC)CN(C(=O)CN1CCN(S(=O)(=O)c3ccc(C)c(C)c3)CC1)CC2 | 16.1% |
| Nc1ccc(Nc2ccncc2[N+](=O)[O-])cc1 | 15.7% |
| Cc1ccc(NC(=O)CSc2nnc([C@@H]3CCCN3C(=O)OC(C)(C)C)o2)c(C)c1 | -1.31% |
| O=C(NCC1CCCO1)c1ccc(NC(=O)c2cccc([N+](=O)[O-])c2)cc1 (stereo not drawn) | -2.03% |
| O=C(c1ccccc1)c1ccc2nc(N3CCN(C(=O)c4ccco4)CC3)c3nncn3c2c1 | -14.2% |
| O=C(c1c(F)c(F)c(F)c(F)c1F)N1CCN(c2cccc(C(F)(F)F)c2)CC1 | 11.4% |
| Cc1ccc2c(c1)N(C)/C(=C/c1cccc[n+]1C)S2 | 67% (active) |
| Cc1ccc(SCC(=O)Nc2ccc(N3CCOCC3)cc2)cc1C | -10.5% |
| COc1ccc(CCn2c(C)cc(C(=O)COC(=O)c3ccc(O)cc3O)c2C)cc1 | -15% |
| CC(NC(=O)c1ccco1)C(c1cccs1)N1CCN(c2ccccc2)CC1 (stereo not drawn) | -0.25% |
| Cc1cccc(-n2ncc3c2CCCC3NC(=O)C2(C(N)=O)CC2)c1C (stereo not drawn) | 50% (active) |
| Oc1ccc2ccccc2c1C=NCc1ccccc1 | 3.34% |
| COc1cc(C(=O)Nc2sc3c(c2C#N)CCN(C(C)=O)C3)cc(OC)c1OC | -16.2% |
